# Measurements from PubChem BioAssay AID1508623 (National Center for Advancing Translational Sciences (NCATS), 2021).
# Screen size: about 48,000 compounds; about 450 (0.94%) were called active. Inconclusive results (about 19%) are left out. Calls follow the shape of the dose curve; as a rule, active = well fitted inhibition curve with a large enough effect; inconclusive = small, poorly fitted or top-dose-only effect; inactive = no such curve, though single readings can be large or run the other way. The entries come from a sample that favours actives as a whole.
# Assay: Primary qHTS for Identification of Small Molecule Inhibitors of Huntingtin Promoter Activity; also: nearly all actives have a fitted effect of over 50% in size
# Settings: HEK293 HTT promoter firefly luciferase reporter (activity 0% = vehicle and -100% = no light), 24 h; series mostly up to 57.5 µM; activity change, negative = inhibition: at the top concentration
# Excerpt: Assay Provider: Russell L. Margolis M.D.
# Department Neurology, Johns Hopkins University School of Medicine, Baltimore, MD
# Huntington's Disease (HD) is a neurodegenerative disorder caused by a CAG repeat expansion in exon 1 of huntingtin (HTT). While there are currently no disease-modifying treatments for HD, recent efforts have focused on development of nucleotide-based therapeutics to lower HTT expression. As an alternative to siRNA or oligonucleotide methods, we hypothesized that suppression of HTT expression might be accomplished by small molecules that either (1) directly decrease HTT expression by suppressing HTT promoter activity or (2) indirectly decrease HTT expression by increasing the promoter activity of HTT-AS, the gene antisense to HTT that appears to inhibit expression of HTT.
# We developed and employed a high throughput screen for modifiers of HTT and HTT-AS promoter activity using luminescent reporter HEK293 cells; of the 52,041 compounds tested, we identified 898 replicable hits. We used a rigorous stepwise approach to assess compound toxicity and the capacity of the compounds to specifically lower huntingtin protein in 5 different cell lines, including HEK293 cells, HD lymphoblastoid cells, mouse primary neurons, HD iPSCs differentiated into cortical-like neurons, and HD hESCs. We found no compounds which were able to lower huntingtin without lowering cell viability in all assays, though the potential efficacy of a few compounds at non-toxic doses could not be excluded.
# SEQUENCE No. (1, 2, 3, etc.); […] (e.g., Cells, Incubation, Reagent, etc.); VALUE and DESCRIPTION.
# 1; Reagent; 4 uL; 2,500 Hek293 luciferase reporter cells per wells
# 3; Compound; 23 nL; Control inhibitor / compound library
# 5; Reagent; 2.5 uL; Firefly Luc reagent; Dual-Glo Luciferase Reporter Assay System (Promega)
# 6; Time; 10 min; room temperature incubation
# 7; Detection; Luminescence; FLuc
# NOTES (numbers refer to sequence above)
# 1; High-throughput screening, measuring luminescence from a Hek293 luciferase reporter, was performed in 1,536 well white-walled tissue-culture treated plates. 2,500 cells were plated in 4 µL of Opti-MEM per well using a Multidrop Combi Reagent Dispenser (ThermoFisher).
# 2; Assay plates were cultured for 24 hours.
# 3; Control inhibitor (PTC124; final concentration of 50 uM) and compound library (at final concentrations of 460 nM - 57.5 uM) were added to the assay plate using the Kalypsis Pintool Robotic System equipped with 1536 pinheads.
# 4; Cells were then incubated for 24 hours at 37 degrees C prior to luminescence measurements.
# 5; In all cases, luminescence was measured using the Dual-Glo Luciferase Reporter Assay System (Promega) following the manufacturer's instructions.
# 6; Room temperature incubation.
# 7; Luminescence signal was obtained using the PerkinElmer ViewLux plate reader. Results were normalized to vehicle control (0% activity) and zero RLU (-100% activity).
# Potency is read from the fitted curve at half-maximal effect.
Compound,"activity change, negative = inhibition",Potency
Cc1cccc(N2CCN(C(=O)COCc3cc(-c4ccc5c(c4)OCO5)on3)CC2)c1C,-5.06% (inactive),
Cc1cccc(N2CCN(C(=O)c3oc(=O)c4ccccc4c3-c3ccccc3)CC2)c1C,-9.19% (inactive),
CCc1ccccc1NC(=O)c1ccc2nc(CCc3ccccc3)oc2c1,0% (inactive),
COc1ccc(S(=O)(=O)N2CCCCC2)cc1C(=O)NC1CCS(=O)(=O)C1 (stereo not drawn),-15.4% (inactive),
CCCCC(=O)OC1=CN(Cc2ccccc2)S(=O)(=O)c2ccccc21,-7.99% (inactive),
Cc1cccc(C(=O)NCCc2nc3ccccc3n2Cc2ccccc2Cl)c1,0.0337% (inactive),
COc1ccccc1CNC(=O)C(=O)NCC(c1cccs1)S(=O)(=O)c1cccs1 (stereo not drawn),-23.9% (inactive),
COC(=O)c1sccc1S(=O)(=O)N(CC(=O)Nc1ccc(C)c(F)c1)c1ccc(C)c(C)c1,-10.9% (inactive),
CC(C)c1ccc(NC(=O)c2cc(S(=O)(=O)N3CCc4ccccc4C3)ccc2F)cc1,-20% (inactive),
CCc1ccc(NC(=O)CN2C(=O)CCSc3ccc(S(=O)(=O)N4CCCC4)cc32)cc1,-29.8% (inactive),
Cc1ccc(Cl)cc1N1CCN(C(=O)CN2C(=O)COc3ccc(S(=O)(=O)N4CCOCC4)cc32)CC1,-16.6% (inactive),
O=C(Cn1c(-c2cccs2)cc2ccccc21)NCCc1ccc(Cl)cc1,-23.6% (inactive),
COC(=O)c1scc(-c2ccc(C)cc2)c1S(=O)(=O)Nc1cc(Cl)c(OC)cc1OC,-15.9% (inactive),
CN(C(=O)CN1C(=O)CCSc2ccc(S(=O)(=O)N3CCCC3)cc21)c1ccccc1,-11.3% (inactive),
CCCOc1cccc(C(=O)Nc2cccc(NC(=O)c3ccc(C(C)(C)C)cc3)c2)c1,28.7% (inactive),
CCCN(CCC)CCNC(=O)Cn1cnc2sc(C)c(S(=O)(=O)N3CCC(C)CC3)c2c1=O,-16.4% (inactive),
CCOc1ccc2oc(=O)cc(CN3CCN(C(=O)c4ccc(F)cc4)CC3)c2c1,-21.1% (inactive),
CCc1ccc(NC(=O)N2CCN(C(=O)c3nsc4ccccc34)CC2)cc1,-28.2% (inactive),
COc1ccc(OC)c2sc(N3CCN(C(=O)C4COc5ccccc5O4)CC3)nc12 (stereo not drawn),0.0158% (inactive),
Cc1ccc(CCNC(=O)Cn2c(-c3cccs3)cc3cc(F)ccc32)cc1,-11.7% (inactive),
COc1cccc(Nc2nc3ccccc3c3nncn23)c1,-14.9% (inactive),
CCOC(=O)c1ccccc1NC(=O)CCc1c(C)nc2c(c1C)c(=O)n(C)c(=O)n2C,-2.84% (inactive),
O=C(/C=C/c1ccccc1)N1CCN(Cc2cc(=O)n3nc(-c4ccccc4F)sc3n2)CC1,-11.1% (inactive),
CCOC(=O)c1cc2c(=O)n3ccccc3nc2n(CC2CCCO2)c1=NC(=O)c1ccc(C(C)(C)C)cc1 (stereo not drawn),-8.51% (inactive),

Compound,"activity change, negative = inhibition",Potency
CCc1cccc(NC(=O)CN(C)S(=O)(=O)c2ccc3[nH]c4c(c3c2)CCCC4)c1,-24.5% (inactive),
COc1ccc(NC(=O)CCCN2C(=O)CCn3nc(-c4cn(C)c5ccccc45)cc32)cc1OC,0% (inactive),
Cc1ccc(-c2nn(CCC(=O)Nc3ccc(Cl)c(Cl)c3)c(=O)c3ccccc23)cc1,-9.37% (inactive),
CCn1cc(C(=O)NCCc2ccccc2)c(=O)c2cc(S(=O)(=O)N3CCCCCC3)ccc21,-17.5% (inactive),
Cc1ccc2nc(COc3cccc(NC(=O)c4cccc(Cl)c4)c3)cc(=O)n2c1,-0.53% (inactive),
Cc1nc2nc(SCC(=O)NC3CCC(C)CC3)nn2c(C)c1Cc1ccccc1Cl (stereo not drawn),2.74% (inactive),
O=C(Nc1ccc2nc(SCC(=O)N3CCc4ccccc43)sc2c1)c1ccccc1F,-3.2% (inactive),
Cc1ccc2nc(-c3ccc(C)c(NC(=O)Cc4ccccc4)c3)oc2c1,,12.6 µM (active)
CCOc1ccc(NC(=O)C(=O)NCCc2csc3nc(-c4ccccc4F)nn23)cc1,-5.73% (inactive),
Cc1ccc(CCNC(=O)c2ccc(CNS(=O)(=O)c3ccc(C)cc3)cc2)cc1,-5.53% (inactive),
CCN(CC)CCNC(=O)CN1N=C(c2ccc(OC)cc2)CCC1=O,-8.91% (inactive),
CCC(=O)Nc1c(C(=O)N2CCN(c3ccc(F)cc3)CC2)oc2ccccc12,-33.6% (inactive),
CCN(CC)c1ccc(NC(=O)CN2CCN(CC(=O)Nc3ccc(Cl)cc3)CC2)cc1,-28.4% (inactive),
CC1CN(C(=O)N2CCC(C(=O)NCc3cccs3)CC2)c2ccccc2O1 (stereo not drawn),-9.81% (inactive),
CC(=O)c1sc(N2C(=O)c3oc4ccccc4c(=O)c3C2c2ccc(C)cc2)nc1C (stereo not drawn),-13.5% [at 11.5 µM] (inactive),
CCOC(=O)c1oc2ccc(S(=O)(=O)n3nc(-c4ccccc4OC)cc3N)cc2c1C,,12.6 µM (active)
COc1ccc(OCCn2cc(C(=O)C3CCCCC3)c3ccccc32)cc1,-27.6% (inactive),
CC(=O)c1cccc(Nc2ccc3cc(S(=O)(=O)N4CCC(C)CC4)ccc3n2)c1,-11.7% (inactive),
CC(=O)N1CCCc2cc(S(=O)(=O)N3CCCC(C(=O)N4CCN(c5cccc(Cl)c5)CC4)C3)ccc21 (stereo not drawn),,7.08 µM (active)
Cc1cc2c(cc1S(=O)(=O)CCC(=O)NCc1ccccc1)OCC(=O)N2,-5.35% (inactive),
CCOC(=O)c1cccc(NS(=O)(=O)c2cc(-c3cnc(C)o3)ccc2OC)c1,-42.3% (inactive),
COc1ccc(Cn2ccn(Cc3cccc(OC)c3)c(=O)c2=O)cc1,-28.6% (inactive),
CCc1nn(CC(=O)N2CCN(c3cccc(C(F)(F)F)c3)CC2)c(=O)c2cc3occc3n12,-13% (inactive),
COc1cccc(C(=O)c2sc3nc(-c4ccccc4)cc(C(F)(F)F)c3c2N)c1,-24.4% (inactive),
